Records with an inconclusive call do not appear. Active and inactive are the calls of the source. Unless noted, calls come from the whole dose curve; as a rule, active = well fitted curve in the direction sought with a large enough effect; inconclusive = small, poorly fitted or top-dose-only effect, or another doubt; inactive = no such curve, though single readings can be large; an effect the other way counts as inactive or inconclusive.
biological target: Estrogen receptor (Homo sapiens) (UniProt P03372); experiment: qHTS assay to identify small molecule antagonists of the estrogen receptor alpha (ER-alpha) signaling pathway using the BG1 cell line in the presence of 0.1 nM 17-beta-estradiol (AID 1259244; active = well fitted curve in the direction sought with a large enough effect in the repeat runs; an effect the other way counts as inactive or inconclusive; note: nearly all actives have a fitted effect of over 50% in size; note: potency is the fitted concentration of half-maximal effect); details: VM7Luc4E2 (BG1) ERE-luciferase, antagonist mode, 0.1 nM E2, 22 h; series mostly up to 92.4 µM; activity change, negative = inhibition: at the top concentration
Sequence (P03372 whole entry, looked up): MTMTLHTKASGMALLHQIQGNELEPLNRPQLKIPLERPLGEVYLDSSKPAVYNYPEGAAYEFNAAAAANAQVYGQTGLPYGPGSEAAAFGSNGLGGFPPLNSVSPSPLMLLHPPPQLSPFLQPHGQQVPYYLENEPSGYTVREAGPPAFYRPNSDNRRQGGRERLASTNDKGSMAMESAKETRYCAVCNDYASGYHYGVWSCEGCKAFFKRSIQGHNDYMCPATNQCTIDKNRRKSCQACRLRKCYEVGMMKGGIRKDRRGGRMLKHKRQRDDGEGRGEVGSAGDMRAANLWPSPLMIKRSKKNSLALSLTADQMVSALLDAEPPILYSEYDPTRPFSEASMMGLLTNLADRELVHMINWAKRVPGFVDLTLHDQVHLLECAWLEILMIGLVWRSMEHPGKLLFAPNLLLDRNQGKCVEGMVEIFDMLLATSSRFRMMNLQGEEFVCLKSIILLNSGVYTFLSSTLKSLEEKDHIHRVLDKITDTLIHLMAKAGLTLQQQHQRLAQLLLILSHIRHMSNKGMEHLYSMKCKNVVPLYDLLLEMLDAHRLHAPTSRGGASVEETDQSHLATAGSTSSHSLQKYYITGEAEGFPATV
In short: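 Luciferase signal from VM7Luc4E2 ERE-reporter cells, co-dosed with test compound and 0.1 nM final 17beta-estradiol for 22 h, read with ONE-Glo.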
% is set by controls: 0 for no effect and ±100 for the full control effect.

| Compound | activity change, negative = inhibition | Potency |
| --- | --- | --- |
| O=[N+]([O-])c1c2ccccc2cc2ccccc12 | 38.6% (inactive) |  |
| Fc1cccc(Cl)c1CCl | -1.47% (inactive) |  |
| O=C(Nc1ccc2[nH]ccc2c1)c1cc2cc(F)ccc2n1Cc1cccc(F)c1 | -29.7% (inactive) |  |
| N#CCCC(Br)(C#N)CBr (centres undefined) | -24% (inactive) |  |
| O=[N+]([O-])c1cc(C(F)(F)F)c(Cl)c([N+](=O)[O-])c1Cl |  | 61.1 µM (active) |

test system: not listed separately; experiment: qHTS assay to identify small molecule phospholipidosis (PLD) inducers (AID 1259344); details: HepG2 phospholipidosis, LipidTOX Red imaging, 24 h; series mostly up to 38.3 µM; PLD induction: at the top concentration
In short: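 Accumulated phospholipid, stained red by LipidTOX during 24 h compound treatment of HepG2 cells at 37 C, is quantified from images as pit number and intensity, normalised per cell using Hoechst-stained nuclei.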

| Compound | PLD induction |
| --- | --- |
| Nc1ccc(Sc2ccc(N)cc2)cc1 | 1.73% [at 15.5 µM] (inactive) |
| CN(C)CCc1c[nH]c2cccc(O)c12 | -2.68% [at 78.4 µM] (inactive) |
| S=C(SSC(=S)N1CCCCC1)N1CCCCC1 | -4.77% [at 0.0123 µM] (inactive) |
| Clc1ccc(CO/N=C(\Cn2ccnc2)c2ccc(Cl)cc2Cl)c(Cl)c1 | 18.3% (inactive) |
| Clc1ccc(CSC(Cn2ccnc2)c2ccc(Cl)cc2Cl)cc1 (centres undefined) | 0.886% [at 15.5 µM] (inactive) |
| Clc1ccc(CCC(Cn2ccnc2)Sc2c(Cl)cccc2Cl)cc1 (centres undefined) | 15.6% [at 15.5 µM] (inactive) |
| CCCCCCCCc1ccc(O)cc1 | -6.96% [at 78.4 µM] (inactive) |
| CCCN(CCC)c1c([N+](=O)[O-])cc(S(N)(=O)=O)cc1[N+](=O)[O-] | -3.53% [at 78.4 µM] (inactive) |
| CC1CCC(C(C)C)C(OC(=O)c2ccccc2N)C1 (centres undefined) | 3.68% (inactive) |

Reference: PubChem BioAssay (Tox21)
